Reference: PubChem BioAssay (NCATS)
Results filed as inconclusive are left out. Entries that show only a call come without a potency. A number with no mark means an inactive call. The source made the active and inactive calls. Calls come from the whole dose curve; as a rule, active = well fitted inhibition curve with a large enough effect; inconclusive = small, poorly fitted or top-dose-only effect; inactive = flat fitted curve, though single readings scatter.

What follows are compounds tested against Ubiquitin carboxyl-terminal hydrolase 1 (Homo sapiens) (UniProt O94782) (assay: Inhibitors of USP1/UAF1: Pilot qHTS (AID 504865; note: nearly all actives have a fitted effect of over 35% in size;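 for activity change, negative = inhibition: rhodamine fluorescence freed from ubiquitin-rhodamine substrate followed over time; top concentration of the series differs between compounds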)). Details: purified USP1/UAF1, Ub-rhodamine cleavage fluorescence; series mostly up to 114 µM; activity change, negative = inhibition: at the top concentration.
Chain of Ubiquitin carboxyl-terminal hydrolase 1 (Homo sapiens) (O94782 whole entry, looked up): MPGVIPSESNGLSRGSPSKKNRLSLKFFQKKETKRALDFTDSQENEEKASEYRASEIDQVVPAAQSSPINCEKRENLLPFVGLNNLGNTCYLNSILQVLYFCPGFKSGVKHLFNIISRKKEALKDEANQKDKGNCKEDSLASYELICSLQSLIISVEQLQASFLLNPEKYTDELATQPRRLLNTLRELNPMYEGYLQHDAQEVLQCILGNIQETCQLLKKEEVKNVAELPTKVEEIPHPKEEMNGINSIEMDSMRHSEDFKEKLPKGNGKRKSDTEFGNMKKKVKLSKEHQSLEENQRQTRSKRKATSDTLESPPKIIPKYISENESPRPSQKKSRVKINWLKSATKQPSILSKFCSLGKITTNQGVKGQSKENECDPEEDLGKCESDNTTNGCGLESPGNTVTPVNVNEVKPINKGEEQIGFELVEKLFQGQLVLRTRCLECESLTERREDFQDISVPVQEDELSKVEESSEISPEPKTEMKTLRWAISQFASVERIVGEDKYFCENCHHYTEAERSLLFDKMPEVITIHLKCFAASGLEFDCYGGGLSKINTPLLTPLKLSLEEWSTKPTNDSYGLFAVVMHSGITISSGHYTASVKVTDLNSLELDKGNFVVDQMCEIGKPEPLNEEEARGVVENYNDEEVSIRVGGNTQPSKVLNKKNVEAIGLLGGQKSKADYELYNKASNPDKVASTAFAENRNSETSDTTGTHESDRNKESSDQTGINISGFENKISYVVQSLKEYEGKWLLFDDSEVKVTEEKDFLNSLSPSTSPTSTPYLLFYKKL
Description: Deubiquitinating enzymes (DUBs) are a class of enzymes that can cleave isopeptide bond formed between the C-terminal carboxylate of ubiquitin and a lysine side-chain amino group on the target protein. Among them, ubiquitin specific proteases (USPs) constitute the largest DUB family. Human USPs are emerging as promising targets for pharmacological intervention because of their connection to a number of human diseases, including prostate, colon and breast cancer (1, 2), pediatric acute lymphoblastic leukemia (3), and familial cylindromatosis (4). The advantage of inhibiting USPs lies in the potential specificity of therapeutic intervention that can lead to better efficacy and reduce nonspecific side effects.
In a collaboration between the University of Delaware and the NIH Chemical Genomics Center, a high-throughput screen assay was developed to screen for USP1/UAF1 inhibitors. This miniaturized assay has a fluorescent read-out and is used to screen the NIH Molecular Libraries Small Molecule Repository (MLSMR) in order to identify a small molecule that inhibits USP1.
NIH Chemical Genomics Center [NCGC]
NIH Molecular Libraries Probe Centers Network [MLPCN]
Assay Submitter (PI): Zhihao Zhuang, University of Delaware
1. Priolo, C., et al. (2006) The isopeptidase USP2a protects human prostate cancer from apoptosis. Cancer Res 66, 8625-8632
2. Popov, N., et al. (2007) The ubiquitin-specific protease USP28 is required for MYC stability. Nat Cell Biol 9, 765-774
3. De Pitta, C., et al. (2005) A leukemia-enriched cDNA microarray platform identifies new transcripts with relevance to the biology of pediatric acute lymphoblastic leukemia. Haematologica 90, 890-898
4. Kovalenko, A., et al. (2003) The tumour suppressor CYLD negatively regulates NF-kappaB signalling by deubiquitination. Nature 424, 801-805
3 microliters of reagents (buffer in columns 3 and 4 as negative control and 1nM USP1/UAF1 complex in columns 1, 2, and 5-48) are dispensed into Greiner black solid bottom 1536-well assay plates. Compounds are then transferred via Kalypsys pin tool equipped with 1536-pin array (10nl slotted pins, V&P Scientific, San Diego, CA). Following an incubation step of 15 min at room temperature, 1ul of Ub-Rho substrate (150nM final concentration) is added to initiate the reaction. The plates are immediately centrifuged at 1000 rpm for 15 seconds, and subsequently transferred to a ViewLux high-throughput CCD imager (PerkinElmer) wherein kinetic measurements of fluorescence are acquired using 480 nm excitation/540 nm emission filter set (6 reads every 60 seconds, see Table 1). All reagents are diluted in an assay buffer consisting of 50mM HEPES (pH 7.8), 0.5mM EDTA, 0.1 mg/ml BSA, 1mM TCEP, and 0.01% Tween-20.
Potency is the fitted concentration of half-maximal effect.

| SMILES | activity change, negative = inhibition | Potency |
| --- | --- | --- |
| NC[C@H](O)c1ccc(O)c(O)c1 | 1.91% |  |
| NC(=O)c1cnccn1 | 0.65% |  |
| C[C@]12CCC(=O)C=C1CC[C@@H]1[C@@H]2[C@@H](O)C[C@@]2(C)[C@H]1CC[C@]2(O)C(=O)CO | -4.62% |  |
| NNCCc1ccccc1 |  | inactive |
| OC(CCN1CCCCC1)(c1ccccc1)C1CC2C=CC1C2 (stereo not given) | -7.11% |  |
| NS(=O)(=O)c1cc2c(cc1Cl)NC=NS2(=O)=O |  | inactive |
| CCN(CC)CCCC(C)Nc1ccnc2cc(Cl)ccc12 (stereo not given) |  | inactive |
| OC(CN1CCC(Cc2ccc(F)cc2)CC1)c1ccc(Cl)cc1 (stereo not given) |  | inactive |
| CC(C[N+](C)(C)C)OC(N)=O (stereo not given) |  | inactive |
| CCC(C)N(C)C(=O)c1cc2ccccc2c(-c2ccccc2Cl)n1 (stereo not given) | -10.1% |  |
| CCOC(=O)C1=C[C@@]2(CC)CCCN3CCc4c(n1c1ccccc41)[C@H]32 | 3.36% [at 54.9 µM] |  |
| O=c1n(CCCN2CCN(c3cccc(Cl)c3)CC2)nc2ccccn12 |  | inactive |
| Cc1oncc1C(=O)Nc1ccc(C(F)(F)F)cc1 | -5.08% |  |
| Cc1ccccc1C(OCCN(C)C)c1ccccc1 (stereo not given) |  | inactive |
| Cc1[nH]c(=O)c(C#N)cc1-c1ccc2nccn2c1 |  | inactive |
| CCc1ccc(CCOc2ccc(CC3SC(=O)NC3=O)cc2)nc1 (stereo not given) | -7.4% |  |
| CC(=O)Oc1ccccc1C(=O)O |  | inactive |
| CCCCNc1cc(C(=O)O)cc(S(N)(=O)=O)c1Oc1ccccc1 |  | inactive |
| Cc1ccc(N(CC2=NCCN2)c2cccc(O)c2)cc1 |  | inactive |
| CC(C)(Sc1ccc(CCN(CCCCC2CCCCC2)C(=O)NC2CCCCC2)cc1)C(=O)O |  | 44.7 µM (active) |

| SMILES | activity change, negative = inhibition | Potency |
| --- | --- | --- |
| Cc1[nH]c(=O)c(C#N)cc1-c1ccncc1 |  | inactive |
| Nc1nc2c(ncn2COCCO)c(=O)[nH]1 |  | inactive |
| COc1ccc2nc(S(=O)Cc3ncc(C)c(OC)c3C)[nH]c2c1 (stereo not given) |  | inactive |
| c1ccc([C@H]2CN3CCSC3=N2)cc1 | -1.84% |  |
| CC(C)NCC(O)COc1ccc(COCCOC(C)C)cc1 (stereo not given) |  | inactive |
| Cc1ccc2c(c1)C(=O)[C@@]1(O)CCN(c3ccccc3)C1=N2 | 14.9% |  |
| O=C1CCC(N2C(=O)c3ccccc3C2=O)C(=O)N1 (stereo not given) |  | inactive |
| CCn1cc(C(=O)O)c(=O)c2cc(F)c(N3CCNC(C)C3)c(F)c21 (stereo not given) |  | inactive |
| C1COC(NC(C2CC2)C2CC2)=N1 |  | inactive |
| Clc1cccc(Cl)c1NC1=NCCN1 |  | inactive |
| O=C(Nc1nc2ccccc2n1CCN1CCOCC1)c1cccc([N+](=O)[O-])c1 | 5.62% |  |
| NC(N)=NC(=O)c1nc(Cl)c(N)nc1N |  | inactive |
| NCCCC(N)(C(=O)O)C(F)F (stereo not given) |  | inactive |
| CC(C)(C)NCC(O)c1ccc(O)c(CO)c1 (stereo not given) |  | inactive |
| N[C@@H]1CONC1=O |  | inactive |
| NCCc1ccc(O)c(O)c1 |  | inactive |
| Oc1ccc(C2CNCCc3c2cc(O)c(O)c3Cl)cc1 (stereo not given) |  | inactive |
| CC(C)C[C@H](NC(=O)[C@@H](O)[C@H](N)Cc1ccccc1)C(=O)O |  | inactive |
| N=c1nc(N2CCCCC2)cc(N)n1O |  | inactive |
